Experimental data as given in PubChem BioAssay AID853 (Columbia University Molecular Screening Center, 2007).
Hit rate of the full screen: of about 47,000 compounds, about 200 (0.43%) were called active. About 1% were inconclusive and are not listed.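 The calls were made as follows: active = inhibition of aggregate fluorescence above about 70%, also judged a hit by eye on the cell image (limit read from the data, passing the limit was not always enough); inconclusive = no rule stated for this call; inactive = not judged a hit on image review.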 Many of the other results were omitted from the sample, so actives are more common in it than they were.

Experiment: removal of polyQ htt aggregates in HeLa – imaging, HeLa Exon1htt(103Q)mCFP, confocal imaging, primary screen (AID 853);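 also: cells exposed to compound for three days before fixation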
Conditions: aggregate imaging, at 1.5 µM; fraction fluorescence in grains: measured here: aggregate grain fluorescence fraction, stronger effect = lower value; inhibition: stronger effect = higher value, zero = plate's median compound well

| Structure (SMILES) | fraction fluorescence in grains | inhibition |
| --- | --- | --- |
| C=CCC(NCc1ccco1)c1ccc(OC)cc1 (stereo not drawn) | 62.5 | -55.5% (inactive) |
| COc1ccc(NC(=O)COC(=O)Cn2c(C)nc3ccccc32)cc1OC | 48.2 | -28% (inactive) |
| Cc1cc(C)nc(SCc2ccccc2C#N)n1 | 35.4 | -3.8% (inactive) |
| CCN(CC)CCNc1ccc(Cl)cc1[N+](=O)[O-] | 50.4 | -31% (inactive) |
| COc1cccc(OC)c1C(=O)Nc1ccc(N2CCCCC2)cc1 | 19.3 | 18.4% (inactive) |
| CCCCCCNC(=O)CSc1nccn1Cc1ccccc1 | 18.3 | 7.5% (inactive) |
| CN1C(=O)CC(N2CCN(c3ccccn3)CC2)C1=O (stereo not drawn) | 29.4 | -42.3% (inactive) |
| O=C(NC1(C(F)(F)F)NC(=O)N(Cc2cccnc2)C1=O)c1ccccc1Cl (stereo not drawn) | 32.6 | 13.2% (inactive) |
| O=C(C(NS(=O)(=O)c1cccc2nsnc12)c1ccccc1)N1CCN(c2ccccn2)CC1 (stereo not drawn) | 32.5 | 12.4% (inactive) |
| CCOC(=O)c1cnc(SCC(=O)Nc2ccccc2C(=O)OC)nc1N | 20.5 | -16.8% (inactive) |
| COc1ccc(CNC(=O)CCn2cccc2)cc1 | 29.6 | -25.4% (inactive) |
| Cc1ccc(NC(=O)CSCC(=O)N2CCOCC2)cc1 | 29.1 | -41.8% (inactive) |
| O=C(c1ccc(F)cc1)c1c[nH]c(C(=O)NCc2cccnc2)c1 | 38.1 | 1% (inactive) |
| CC(NC(=O)CSc1nc2c(cc1C#N)CN(C)CC2)c1ccccc1 (stereo not drawn) | 10.8 | 73.3% (active) |
| O=C(c1ccccc1)c1cc(-c2ccccn2)c(N2CCOCC2)s1 | 30.5 | 22% (inactive) |
| CCOc1ccccc1C(=O)NC1CC2CCCC(C1)N2Cc1ccccc1 (stereo not drawn) | 14.9 | 23.5% (inactive) |
| CCOc1ccc(N=Cc2c(O)n(-c3cccc(C)n3)c(=O)c3ccccc23)cc1 | 45.9 | -5.8% (inactive) |
| CCC(=O)c1ccc(OCC(O)CN2CC(C)OC(C)C2)cc1 (stereo not drawn) | 7.49 | 75% (active) |
| COc1ccc(CCN2CNc3c(c(=O)n(C)c(=O)n3C)C2)cc1OC | 63.1 | -203% (inactive) |
| Cc1cc(OCCN2CCCC2)ccc1C(C)C | 38.3 | -2.5% (inactive) |
| CCOC(=O)C1CCN(Cc2coc3ccc(Cl)cc3c2=O)CC1 | 22.3 | -15.2% (inactive) |

| Structure (SMILES) | fraction fluorescence in grains | inhibition |
| --- | --- | --- |
| Cc1ccc(C2C(C#N)C(C#N)N3CCCN23)cc1 (stereo not drawn) | 23.7 | 40.7% (inactive) |
| O=C(Oc1ccc([N+](=O)[O-])cc1)c1ccc2ccccc2n1 | 23.8 | 33% (inactive) |
| CC1(C)CC(=O)C(C=NCCN2CCN(C(=S)Nc3cccc(Cl)c3)CC2)=C(O)C1 | 25.7 | 12.3% (inactive) |
| O=C(NCCCCc1ccccc1)C1CC(c2ccc([N+](=O)[O-])cc2)=NO1 (stereo not drawn) | 23.6 | 39.3% (inactive) |
| COc1ccc(N(CC(=O)NC2CCCCC2)C(=O)CNC(=O)c2ccco2)c(OC)c1 | 22.1 | -26.1% (inactive) |
| COc1nc(-c2ccc(Cl)cc2)ccc1-c1noc(-c2cccs2)n1 | 28.7 | 4.7% (inactive) |
| O=c1[nH]c(=O)n(Cc2ccco2)c2c1C(C(F)(F)F)(C(F)(F)F)N=C(c1ccco1)N2 | 27 | 36.4% (inactive) |
| CC(Sc1nnc(Cc2ccc([N+](=O)[O-])cc2)o1)C(N)=O (stereo not drawn) | 30.7 | 0.3% (inactive) |
| CC(=O)Nc1ccc(OCC(O)CN2CCN(c3ccccc3Cl)CC2)cc1 (stereo not drawn) | 27.5 | -41.1% (inactive) |
| Cc1ccccc1CS(=O)(=O)CC1(O)CCN(C(=O)c2cccc(C(F)(F)F)c2)CC1 | 32.9 | 14.5% (inactive) |
| CCN(CC)CCN1C(=O)C(=O)/C(=C(/O)c2cnn(-c3ccccc3)c2C)C1c1cccs1 (stereo not drawn) | 54.5 | -25.7% (inactive) |
| CCN(CC)S(=O)(=O)c1ccc2c3c(cccc13)C(=O)S2 | 38.9 | -8.8% (inactive) |
| CCOC(=O)Cc1csc(NC(=O)CSc2nnc(-c3cccnc3)n2Cc2ccco2)n1 | 20.9 | -18.9% (inactive) |
| Cc1ccc(-n2nc3c(c2NC(=O)CCC2CCCCC2)CS(=O)C3)cc1 (stereo not drawn) | 38.7 | 17.6% (inactive) |
| CCC(c1nnnn1C1CCCC1)N(Cc1cccs1)Cc1cc2cccc(C)c2[nH]c1=O (stereo not drawn) | 14.9 | 27.8% (inactive) |
| CC(=O)NC(C)c1nc2ccccc2n1Cc1ccccc1F (stereo not drawn) | 3.88 | 76.4% (active) |
| COc1ccc(C(=O)NC(=S)Nc2ccccc2N2CCN(S(C)(=O)=O)CC2)cc1OC | 62.3 | -41.7% (inactive) |
| N#Cc1c(/N=C/N2CCCC2)oc(-c2ccccc2)c1-c1ccccc1 | 60.3 | -70.7% (inactive) |
| COCCN(C(=O)c1ccco1)c1nnc(-c2ccc(OC)cc2)s1 | 39.8 | -2.8% (inactive) |
| Cc1ccnc(SCCn2c(N(C)Cc3ccccc3)nc3c2c(=O)n(C)c(=O)n3C)n1 | 35.6 | -10.6% (inactive) |
| CSCC[C@H](NC(=O)NCCc1ccc(F)cc1)C(=O)O | 15.6 | 18.4% (inactive) |

| Structure (SMILES) | fraction fluorescence in grains | inhibition |
| --- | --- | --- |
| COc1ccc2c3c(c(=O)oc2c1OCC(=O)C(C)(C)C)CCCC3 | 20.5 | -3.3% (inactive) |
| COCCOC(=O)C1=C(C)NC(=O)NC1c1ccc(Cl)cc1 (stereo not drawn) | 28.5 | 33.5% (inactive) |
| Cc1cccc(N(C(=O)Cc2cccs2)C(C(=O)NC2CCCC2)c2ccsc2)c1 (stereo not drawn) | 20.3 | 34% (inactive) |
| CCCCNC(=O)OC(C)CNC(=O)OC (stereo not drawn) | 23.8 | 25% (inactive) |
| Cc1cccc(N2CCN(C(=O)CN(C)S(=O)(=O)c3ccc4c(c3)CCC(=O)N4)CC2)c1C | 43.8 | -18.5% (inactive) |
| CCOc1ccc(N(CC(=O)NC2CCCCCC2)S(=O)(=O)c2c(C)[nH]c(=O)[nH]c2=O)cc1 | 41.2 | -15.2% (inactive) |
| CCCC(=O)Nc1nc2ccc(NC(=O)c3cccnc3)cc2s1 | 48.5 | -19% (inactive) |
| O=C(CN1CCOCC1)Nc1c(-c2ccccc2)c2cc(Br)ccc2[nH]c1=O | 37.2 | 15.7% (inactive) |
| O=C(Nc1ncc2c(n1)-c1ccccc1OC2)c1ccc(Cl)cc1 | 34.8 | 7.6% (inactive) |
| Cc1ccc(-n2c(=O)cc(N3CCN(Cc4ccccc4)CC3)[nH]c2=O)cc1 | 52 | -7.6% (inactive) |
| C[C@H](NC(=O)NCCc1ccccc1)C(=O)O | 5.06 | 70.9% (active) |
| CCOc1ccc(C(=O)Nc2cc(OC)ccc2OC)cc1 | 47.6 | -28.5% (inactive) |
| CC(C)(C)C(=O)Cn1c(NCCO)nc2ccccc21 | 13.3 | 30.8% (inactive) |
| Cc1sc2nc(SCC(N)=O)n(C)c(=O)c2c1C | 18.7 | -1.9% (inactive) |
| CC(=O)Nc1ccccc1C(=O)C(=O)Nc1ccc(F)cc1 | 57.6 | -48.2% (inactive) |
| O=c1[nH]c2c(c(=O)n1Cc1ccccc1)CCC2 | 13.3 | 28.6% (inactive) |
| CC1=CC(C)(C)N(C(=O)CSc2nccn2C)c2cc(C)ccc21 | 13.3 | 26.1% (inactive) |
| CCCCCCC12CCC(C(=O)O)(CC1)CC2 | 16.8 | 6% (inactive) |
| COc1ccccc1-c1nnc(SCC(=O)Nc2ccccc2)o1 | 4.28 | 73.5% (active) |
| CC(C)C[C@H](NC(=O)NCCc1ccc(Cl)cc1)C(=O)O | 16.2 | 12.2% (inactive) |
| COc1ccc(/C=C(\NC(=O)c2ccc(OC)c(OC)c2)C(=O)NCCc2c[nH]c3ccccc23)cc1 | 62.4 | -62.1% (inactive) |

| Structure (SMILES) | fraction fluorescence in grains | inhibition |
| --- | --- | --- |
| CCC(=O)Nc1nc2ccccc2n1Cc1ccccc1C | 32.9 | 4.8% (inactive) |
| CCCCOc1ccc(NC(=O)CSCC(=O)OCC)cc1 | 53.3 | -31.6% (inactive) |
| Cc1cc(Oc2ccccc2)nc(N2CCOCC2)n1 | 29.1 | 5.3% (inactive) |
| Cn1cnc2c1c(=O)n(Cc1c(Cl)cccc1Cl)c(=O)n2C | 24.1 | -22.3% (inactive) |
| COc1ccccc1NC(=O)c1ccc2nc(N3C(=O)CCC3=O)sc2c1 | 16.5 | 20.1% (inactive) |
| O=C(NC1CCc2ccccc21)C12CN(Cc3ccccc3)CC1C(c1cccc([N+](=O)[O-])c1)=NO2 (stereo not drawn) | 39 | -1.5% (inactive) |
| CCOc1ccc(NC(=O)Nc2cc(C)on2)cc1 | 23.9 | -47.8% (inactive) |
| O=C(CSc1nnc(-c2ccco2)n1-c1ccccc1)NCCc1ccccc1 | 28.7 | 21.9% (inactive) |
| CCCCOC(=O)Cn1c(=O)n(CC(=O)OCCCC)c2cc(C)ccc21 | 19 | -6.9% (inactive) |
| CCCc1nc2ccccc2c(C(=O)OCc2nnc(-c3cc(OC)c(OC)c(OC)c3)o2)c1CC | 19.4 | -8% (inactive) |
| Clc1ccccc1-c1cc(COc2ccc3ccccc3c2)no1 | 33.9 | 11.8% (inactive) |
| COc1ccc(Oc2coc3cc(OC(=O)c4cncc(Br)c4)ccc3c2=O)cc1 | 38.8 | 10.3% (inactive) |
| Cc1cc2cc(CN(Cc3cccs3)Cc3nnnn3CC3CCCO3)c(=O)[nH]c2cc1C (stereo not drawn) | 18 | 47.9% (inactive) |
| COc1ccc(C(C#N)Nc2ccccc2C)cc1 (stereo not drawn) | 18 | 57.1% (inactive) |
| COc1ccc(C(=O)NCCc2ccc(S(N)(=O)=O)cc2)cc1OC | 43.5 | -18.4% (inactive) |
| C=CCn1c(-c2ccc3[nH]c(C)c(C)c3c2)n[nH]c1=S | 89.3 | -112% (inactive) |
| Cc1cc(C)n(-c2c(F)c(F)c(COC(=O)c3ccccc3)c(F)c2F)n1 | 25.1 | -56.6% (inactive) |
| COC(=O)C(C)Oc1ccc2c(-c3cccc([N+](=O)[O-])c3)cc(=O)oc2c1 (stereo not drawn) | 35.3 | 9.1% (inactive) |
| CCOC(=O)c1cnc(SC)nc1Sc1ccc(Cl)cc1Cl | 27.6 | -31% (inactive) |
| CC(=O)NS(=O)(=O)c1ccc(NC(=S)NC(=O)C(C)(C)C)cc1 | 7.39 | 66.5% (inactive) |
| O=S(=O)(NCc1ccccn1)c1ccc(F)cc1 | 25.8 | 28.4% (inactive) |
